Screening data (PubChem BioAssay)
Sampled rows, rich in hits. Any-hit rate of the full collection: about 3%.
LMP1 NFkB inh: inhibitors of Epstein-Barr LMP1-induced NF-kappaB reporter. LMP1-induced NF-kappaB luciferase reporter cells, luminescence. inhibition, % at 12.5 µM. 0.69% of 350,000 active; in the data active means inhibition above about 41%;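 further: 0% = neutral control wells and 100% = reference inhibitor control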
MITF TRPM1 HTS: increases MITF-driven TRPM1 promoter luciferase signal; SK-MEL-5 TRPM1-promoter luciferase, 24 h; % of positive control, neutral wells = 0; activation, % at 12.5 µM; 0.75% of 300,000 active; AID 588334;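 active means mean activation of at least 80% with every replicate also reaching 80%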;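 further: 0% = neutral control wells and 100% = parthenolide positive control wells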
TWEAK Fn14 block: TWEAK-Fn14 signaling inhibition; inhibition, % at 10 µM; AID 1159606; TWEAK-stimulated Fn14 reporter cells, luciferase luminescence, 8 h; 2% of 360,000 active; in the data active means inhibition above about 50%
TROY signal inh: blocks TROY-dependent signaling in reporter cells; Q293 LMP1-TROYcd NF-kB luciferase reporter, 4 h; inhibition, % at 10 µM; 0.98% of 360,000 active; AID 1347056;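 active means compounds whose plate-normalised and pattern-corrected inhibition of the luciferase reporter signal at the single screening dose is 50% or more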
LGR2 antag: blocks bursicon-induced cAMP signaling via Drosophila LGR2; HEK293 LGR2, CRE-luciferase, bursicon-stimulated, 4 h; inhibition, % at 9.99 µM; 0.35% of 380,000 active; AID 720647;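 active means drop in luminescence signal, shown as inhibition above about 50% in the replicate tests, limit read from the data, passing the limit was not always enough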;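 further: agonist challenge used bursicon conditioned medium at about half maximal strength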
MITF TRPM1 inh: reduces MITF-dependent TRPM1 promoter luciferase signal | inhibition, % at 12.5 µM | SK-MEL-5 TRPM1 promoter luciferase, 24 h | 0.83% of 330,000 active;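 active means mean inhibition across replicates of 60% or more, whatever share of single replicates reaches that level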
* marks the source's active call; other numbers are inactive results; ? = inconclusive; · = no result shown.

SMILES | LMP1 NFkB inh | MITF TRPM1 HTS | TWEAK Fn14 block | TROY signal inh | LGR2 antag | MITF TRPM1 inh
CN(C)C(=O)c1ccc(-c2ccc(C3[C@H]4CNC[C@@H]3N4C(=O)NC3CCCC3)cc2)cc1 (stereo not given in full) | · | · | · | · | 3 | ·
O=C(O)c1cccc(COc2ccccc2Cl)c1 | 74* | -92 | 73* | -10 | 101* | 92*
COc1cccc2oc3cc(C#Cc4ccccn4)ccc3c(=O)c12 | · | · | · | · | -36 | ·
Cc1ccccc1OCC(=O)NC(=S)Nc1ccc(N2CCOCC2)c(Cl)c1 | 10 | -1 | -21 | 11 | · | 1
O=C(NC1Cc2ccccc2C1)[C@H]1[C@H](CO)[C@H]2Cn3c(ccc(-c4ccccc4)c3=O)[C@@H]1N2 | · | · | · | · | 3 | ·
O=C(Nc1ccc(N2CCOCC2)cc1)c1cn2ccccc2n1 | 55* | -21 | 68* | 24 | · | 21
Cc1ccc(NC(=O)c2cc(C)n(-c3cccc(C)c3)c2C)cc1 | -62 | 18 | 37 | 44 | -65 | -21
CN(C)c1ccc(Nc2nc(N)c3ccccc3n2)cc1 | 70* | · | 95* | 67* | 89* | 53
COc1ccc(-c2nn(-c3ccccc3)cc2/C=N/NC(N)=S)cc1OC | 10 | 4 | 69* | 12 | -21 | -6
C[C@H](CO)N1C[C@H](C)[C@@H](CN(C)Cc2ccc(Oc3ccccc3)cc2)Oc2c(NC(=O)Nc3ccc(F)cc3)cccc2C1=O | · | · | · | · | 21 | ·
Cc1cc(C)c(OCC(=O)Nc2cccc(NC(=O)c3ccco3)c2)c(Br)c1 | 7 | -11 | 56* | 49 | 21 | 12
Nc1ccc(CSc2ccc(Cl)cc2)c(Cl)c1 | -48 | 135* | -23 | -49 | · | -124
CC=Cc1ccc2n(c1=O)C[C@H]1[C@H](CO)[C@@H](C(=O)N3CCCCC3)N(Cc3ccccc3OC)[C@@H]21 (mixture of isomers) | · | · | · | · | 10 | ·
Cc1ccc(Cn2ncc(Cl)c(Cl)c2=O)cc1 | -94 | -65 | 65* | 3 | -10 | ?
Nc1nc(CSC(=S)N2CCCCC2)nc(Nc2ccccc2)n1 | -12 | 50 | -31 | -53 | -75 | -45
CCOc1ccc(N2C(=O)S/C(=C\c3ccc(O)c(OC)c3)C2=O)cc1 | 5 | 16 | 4 | 3 | -2 | -17
CCOc1ccc(-c2c(C#N)c(N)nc3sc(C(=O)c4ccccc4)c(N)c23)cc1 | 8 | -17 | 76* | 89* | -9 | 8
CCc1ccc(OC(=O)Nc2ccccc2)cc1 | 0 | 92* | -16 | -37 | -31 | -79
CCCC#Cc1cnc2c(c1)C(=O)N([C@H](C)CO)C[C@H](C)[C@H](CN(C)Cc1ccc(C(=O)O)cc1)O2 | · | · | · | · | 5 | ·
O=C(C(=Cc1ccc(F)cc1)C(=O)c1ccccc1)c1ccccc1 | · | · | 78* | -56 | -43 | ·
CCC(=O)Nc1ccc2c(c1)C(=O)N(C)[C@H]1CC[C@H](CC(=O)Nc3cccc(OC)c3)O[C@@H]1CO2 | · | · | · | · | 13 | ·
O=C(Nc1ccc2c(c1)CCC2)c1ccc(F)cc1 | -33 | 40 | 20 | -48 | 29 | -42
N#C/C(=C\c1ccc(OCc2ccc(C(=O)O)cc2)cc1)C(=O)N1CCOCC1 | 84* | -83 | -6 | -63 | 80* | 85*
CN1[C@@H]2Cn3c(ccc(-c4ccccc4)c3=O)[C@H]1[C@@H](C(=O)NCCc1ccccc1)[C@@H]2CO | · | · | · | · | 11 | ·
CC(=O)c1c(C)oc2ccc(N(C(C)=O)S(=O)(=O)c3ccc(Cl)c([N+](=O)[O-])c3)cc12 | 31 | -64 | 42 | 88* | · | 65*
SMILES | LMP1 NFkB inh | MITF TRPM1 HTS | TWEAK Fn14 block | TROY signal inh | LGR2 antag | MITF TRPM1 inh
Cc1[nH]c2ccccc2c(=O)c1C(=O)/C=C/c1ccccc1 | 24 | -84 | 88* | 64* | 74* | 85*
c1nc(NCc2ccc3c(c2)OCO3)c2cc(-c3ccc4c(c3)OCCO4)ccc2n1 | -10 | 1 | -10 | 21 | 6 | 6
Cc1ccc(-c2nc(-c3ccccn3)no2)cc1[N+](=O)[O-] | 28 | · | 62* | 25 | ? | -3
OCCCNc1ncnc2sc(-c3ccccc3)cc12 | 4 | -1 | 12 | -7 | -14 | 0
COc1cccc(-c2cc3nc4c(c(NCC(C)(C)CN(C)C)n3n2)CCCC4)c1 | -7 | 36 | 61* | 81* | 43 | -31
CCN(CC)C(=O)C1CCCN(c2ncnc3c2cnn3-c2cccc(C)c2)C1 (stereo not given) | 16 | -16 | 50* | 37 | · | 17
OC1CC2CCC(C1)N2CCCN1c2ccccc2Sc2ccc(Cl)cc21 (stereo not given) | -11 | -90 | -4 | -6 | 19 | 91*
CC(=O)c1cccc(N=c2scc(-c3ccc(S(=O)(=O)N4CCOCC4)cc3)n2CCO)c1 | 33 | -45 | 54* | 19 | 2 | 44
Cn1c(-c2ccc(F)cc2)cc2onc(-c3c(F)cccc3Cl)c2c1=O | · | · | · | · | -112 | ·
O=C(N/N=C/c1ccc2c(c1)OCO2)c1ccc(NC(=O)c2ccc(F)cc2)cc1 | -11 | 17 | -8 | 8 | -13 | -14
COc1cc(NC(=O)c2cccs2)ccc1NC(=O)Cc1ccccc1 | 1 | 19 | -6 | -15 | -3 | -21
O=C(c1ccc(S(=O)(=O)N2CCCCC2)cc1)N1CCN(CCN2C(=O)c3cccc4cccc(c34)C2=O)CC1 | 18 | -51 | 54* | 51* | 77* | 52
CSc1ncccc1C(=O)OCC(=O)Nc1ccc2c(c1)OCO2 | 3 | 15 | -16 | -26 | 7 | -11
CC(=O)N(C1=C(N)C(=O)c2ccccc2C1=O)c1ccccc1 | -1 | -65 | 2 | 0 | 8 | 65*
O=C1C=CC2(C=C1)O[C@H](Cc1ccccc1)[C@@H](Cc1ccccc1)O2 | 87* | -96 | 107* | 87* | 98* | 97*
Cc1nc2ccccn2c1C(=O)N=Nc1c(O)n(CCC(C)C)c2ccccc12 | 36 | -57 | 69* | 18 | 7 | 57
CCN(CCO)c1ccc(Nc2cc(-c3ccc(-c4ccccc4)cc3)ncn2)cc1 | · | · | -28 | -23 | · | ·
Brc1ccc2ncnc(NCc3ccccc3)c2c1 | 60* | · | 82* | 54* | · | 4
COc1ccc(C)c2sc(=NC(=O)c3ccccc3)n(C)c12 | -56 | · | -15 | -32 | · | ·
COc1cccc(CNC(=O)C[C@@H]2CC[C@@H](NC(C)=O)[C@@H](CO)O2)c1 | · | · | · | · | 3 | ·
COc1ccccc1-c1ccc([C@H]2[C@@H](CO)N3CCCCN(C(=O)c4ccncc4)C[C@H]23)cc1 | · | · | · | · | -11 | ·
Cc1ccc(S(=O)(=O)N2[C@@H](c3ccc(Cl)c(Cl)c3)C(C(=O)O)=C[C@H]2CC2CCCC2)cc1 | -4 | -4 | 11 | 67* | -2 | 4
Oc1ccccc1C=Nc1cccc2ccccc12 | -3 | · | 69* | 66* | 0 | 21
CSc1nc2ccc(NC(=O)c3ccc(F)c(F)c3)cc2s1 | -38 | 70 | -38 | -21 | -32 | -73
N#Cc1ccc(-c2ccc([C@H]3[C@H](CO)N4CCCCN(S(=O)(=O)c5ccccc5)C[C@@H]34)cc2)cc1 | · | · | · | · | 11 | ·
